The nature of test [1]: qHTS drug screen for cell cycle checkpoint inhibitors in PARPi-resistant BRCA-mutant ovarian cancer cell lines. (AID 1963452). The conditions noted are these: PEO1/OlaR viability, CellTiter-Glo luminescence, 96 h; for Z-AUC: stronger effect = lower value. The gist of the method: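 PEO1, PEO4 and PEO1/OlaR ovarian cancer cells, 600 per well, exposed 96 h at 37C to a dilution series. Viability read by CellTiter-Glo luminescence, normalized to DMSO and empty wells; activity summarized as Z-AUC.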

Test [2] in a line: qHTS profiling for inhibitors of Plasmodium falciparum proliferation (AID 504749; active = well fitted inhibition curve with a large enough effect;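 for activity, negative = inhibition: 0% = DMSO vehicle and full inhibition = artemisinin control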; for all read-outs here: nearly all actives have a fitted effect of over 60% in size). The note with it: P. falciparum in erythrocytes, SYBR Green DNA, 72 h; for activity, negative = inhibition: at 28.7 µM (top of the series). The gist of the method: (§1)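 SYBR Green fluorescence of parasite DNA, read after lysis and overnight dark incubation, measured growth over 72 h in erythrocyte culture at 0.3% parasitemia and 2.5% hematocrit. Data normalised to DMSO and 0.29 uM artemisinin, with plate-drift correction.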
A general note: Quantitative high-throughput screening tests each substance at several concentrations.

The next test relates to 3D7. The test is described as above. The conditions noted are these: P. falciparum in erythrocytes, SYBR Green DNA, 72 h; series mostly up to 28.7 µM. An outline of the steps: as §1
The test system of the next test is 7G8. Described as above. The note with it: P. falciparum in erythrocytes, SYBR Green DNA, 72 h; series mostly up to 28.7 µM. The gist of the method:
as §1

The subject of another test is AA1029. Described as above. The conditions noted are these: P. falciparum in erythrocytes, SYBR Green DNA, 72 h; series mostly up to 28.7 µM. An outline of the steps: as §1
Another test relates to AS120. The test is described as above. The note with it: P. falciparum in erythrocytes, SYBR Green DNA, 72 h; series mostly up to 28.7 µM. An outline of the steps:
as §1

Another test concerns ATS189. Described as above. The conditions noted are these: P. falciparum in erythrocytes, SYBR Green DNA, 72 h; series mostly up to 28.7 µM. An outline of the steps:
as §1

The test system of another test is ATS95. The test is described as above. The conditions noted are these: P. falciparum in erythrocytes, SYBR Green DNA, 72 h. An outline of the steps:
as §1

Another test deals with C2A. The description is as above. The conditions noted are these: P. falciparum in erythrocytes, SYBR Green DNA, 72 h; series mostly up to 28.7 µM. An outline of the steps:
as §1

Another test relates to CP185. The description is as above. The note with it: P. falciparum in erythrocytes, SYBR Green DNA, 72 h; series mostly up to 28.7 µM. An outline of the steps: as §1
Where [3] appears, read: measured here: PEO1 parental Z-AUC.

Records with an inconclusive call do not appear. Activity calls are given as the source filed them. Unless noted, calls come from the whole dose curve.
Potency is the fitted concentration of half-maximal effect.

As for `COC1CCN(C(=O)c2cc(Cc3n[nH]c(=O)c4ccccc34)ccc2F)CC1`, the values for the Z-AUC in test [1], in test [1] (setting [3]) and in test [1] (measured here: PEO4 Z-AUC) were 0.585 (inactive), -0.393 and 0.328, respectively.
Taken in the same sequence, the figures for `CCCCOC(=O)NS(=O)(=O)c1sc(CC(C)C)cc1-c1ccc(Cn2ccnc2)cc1` were 0.282 (inactive), 0.365 and 0.449.
For the compound `c1ccc(-c2ccc(CNc3nc(-c4ccccn4)nnc3-c3ccccc3)cc2)cc1`, the results for the Z-AUC in test [1], in [1] (setting [3]) and in test [1] (measured here: PEO4 Z-AUC) were -1.09 (inactive), -0.646 and -0.501, respectively.
Consider `C=CCNC1=C2C[C@@H](C)C[C@H](OC)[C@H](O)[C@@H](C)/C=C(\C)[C@H](OC(N)=O)[C@@H](OC)/C=C\C=C(/C)C(=O)NC(=CC1=O)C2=O`, for which the Z-AUC is -0.418 (inactive) in test [1], -0.98 in test [1] (setting [3]) and -0.867 in test [1] (measured here: PEO4 Z-AUC). Besides, the Potency was 1.41 µM (active) in [2] (parasite line A); 2.24 µM (active) in test [2] (parasite line B); 2.24 µM (active) with 3D7; 447 nM (active) in the test on 7G8; 1.41 µM (active) in the test with AA1029; 1.41 µM (active) in the test with AS120. For the same compound, the Potency was 2.24 µM (active) in the test with ATS189, 2 µM (active) with ATS95, 2 µM (active) in the test on C2A and 2.51 µM (active) in the test on CP185.
As for `Cc1nnc(C[C@@H]2C=C(c3ccc(Cl)cc3)c3ccccc3-n3c(C)nnc32)o1`, the figures for the Z-AUC in test [1], in test [1] (setting [3]) and in [1] (measured here: PEO4 Z-AUC) were 0.965 (inactive), 0.533 and 0.589, respectively.
Taken in the same sequence, the figures for `C[C@@H](Nc1ncnc2[nH]c(-c3ccc(O)cc3)cc12)c1ccccc1` were 0.00552 (inactive), 0.314 and 0.296.
Turning to `CC[C@@H](C)Nc1cc(C(=O)NC2CC3CC[C@@H](C2)N3c2ccc(C(=O)C3CC3)cn2)c(C)cc1C(N)=O` (some centres not stated), the Potency in test [1] is 219 nM (active). In addition, the Z-AUC is -1.88 in [1] (setting [3]) and -1.25 in test [1] (measured here: PEO4 Z-AUC).
Turning to `O=C([C@@H](Cc1cccc(C(F)(F)F)c1)NS(=O)(=O)c1cc(F)c2c(c1)CCNC2)N1CCCC1`, the Z-AUC in [1] was -0.343 (inactive); in [1] (setting [3]), -0.218; in [1] (measured here: PEO4 Z-AUC), -0.109.
Consider `NCC1CCN(c2nccc(-c3ccc4ccccc4c3)n2)CC1`, for which the Z-AUC was -1.15 (inactive) in test [1], 0.563 in test [1] (setting [3]) and -0.738 in test [1] (measured here: PEO4 Z-AUC).
Taken in the same sequence, the figures for `COC(=O)Nc1cc(Nc2cc(NC3CC3)c3ncc(C#N)n3n2)c(Cl)c(N2CCN(C)CC2)c1` were -1.26 (inactive), -0.992 and -1.22.
Consider `COc1cc2ncnc(Nc3ccc(O)c(Br)c3)c2cc1OC`, for which the Z-AUC was -0.393 (inactive) in test [1], 0.024 in [1] (setting [3]) and -0.318 in [1] (measured here: PEO4 Z-AUC).
On the same counts, the results for `O=C(CCl)Nc1cccc(NC2=NS(=O)(=O)c3ccccc32)c1` are -0.599 (inactive), -0.67 and -0.526.
On the same counts, the results for `Cc1cnc(-c2ccccc2C(C)C)nc1NCc1ccc(-n2ccnn2)cc1` are 1.08 (inactive), 1.04 and 1.31.
Taken in the same sequence, the figures for `O=C1Nc2nc(-c3c(O)cccc3OCC3CC3)cc([C@@H]3CCCNC3)c2CO1` were 0.934 (inactive), 0.63 and 0.451.
Regarding `C[C@@H]1COCCN1c1cc(=O)n2c(n1)N(Cc1cncc(Cl)c1)[C@H](C(F)(F)F)CC2`, the Z-AUC is -0.103 (inactive) in test [1], -0.0406 in [1] (setting [3]) and -0.0495 in [1] (measured here: PEO4 Z-AUC).
On the same counts, the results for `O=C(NCC(=O)N1CCCC1)Nc1ccc2cnccc2c1` are -0.618 (inactive), -0.349 and -1.01.
On the same counts, the results for `Cc1[nH]c2ccc(F)cc2c1-c1nc2c3cccnc3c3ncccc3c2[nH]1` are -1.49 (inactive), -0.715 and -1.31.
Taken in the same sequence, the figures for `C[C@@H](c1ccc2nccn2c1)n1nnc2ncc(-c3cnn(C)c3)nc21` were -0.155 (inactive), -0.0646 and -0.199.
With `CCc1cc(C(N)=O)ccc1-n1nc(C(C)C)c2c(-n3cnc(-c4cnn(C)c4)c3)ccnc21`, the Z-AUC is -0.734 (inactive) in [1], -1.82 in test [1] (setting [3]) and -1.2 in test [1] (measured here: PEO4 Z-AUC).
Regarding `CCCOc1ccc2nc(NC(=O)OC)sc2c1`, the activity, negative = inhibition in test [2] (parasite line A) is -2.17% (inactive); in test [2] (parasite line B), 4.31% (inactive). In addition, the Potency result in the test with 3D7, in the test with 7G8, in the test with AA1029, in the test on AS120, in the test with ATS189 and with C2A was “inactive” in each case. Also, in the test with CP185, the Potency entry is “inactive”.
Regarding `COc1c(C)cc(NC(=O)c2nn(Cc3ccc(F)cc3)c3c2CN(C(=O)c2ccc[nH]2)C[C@]3(C)C(N)=O)cc1C`, the Z-AUC in [1] was -0.421 (inactive); in test [1] (setting [3]), -0.262; in test [1] (measured here: PEO4 Z-AUC), -0.568.
`CN1C(=O)c2sccc2N(C)c2nc(Nc3ccc(S(N)(=O)=O)cc3)ncc21`: the Z-AUC in [1] was -1.71 (inactive); in test [1] (setting [3]) it was -0.96; in [1] (measured here: PEO4 Z-AUC) it was -1.18.

The record behind these values is PubChem BioAssay (NCATS).
